Screening results from PubChem BioAssay.
Only some compounds are listed: those with a hit (about 5.8% of all), similar ones and a draw of the others.
KB-3-1 cytotox: kills parental KB-3-1 adenocarcinoma cells | KB-3-1 viability, CellTiter-Glo ATP luminescence, 72 h | 400,000 tested, 1.4% active | AID 1347075 | Potency, µM (series often up to 46.1 µM), actives largely listed as cytotoxic; also: % is scaled to controls: 0 for no effect and ±100 for the full control effect; nearly all actives have a fitted effect of over 60% in size
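Luminescent ATP read-out (CellTiter-Glo) measures survival of drug-naive KB-3-1 cells after 72 h compound exposure at 37 °C. Titration series was screened from lowest to highest concentration, with DMSO vehicle plates as background controls.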
ALOX12 inh: inhibitors of human 12S-lipoxygenase ALOX12; P18054; purified 12hLO, xylenol orange hydroperoxide absorbance; Potency, µM (top dose mostly 108 µM), without a hit: at the top dose activity change, negative = inhibition, hits mostly inhibitors; 580,000 tested, 1.1% active; AID 1671190; also: % is scaled to controls: 0 for no effect and ±100 for the full control effect
Target sequence (P18054 whole entry, looked up): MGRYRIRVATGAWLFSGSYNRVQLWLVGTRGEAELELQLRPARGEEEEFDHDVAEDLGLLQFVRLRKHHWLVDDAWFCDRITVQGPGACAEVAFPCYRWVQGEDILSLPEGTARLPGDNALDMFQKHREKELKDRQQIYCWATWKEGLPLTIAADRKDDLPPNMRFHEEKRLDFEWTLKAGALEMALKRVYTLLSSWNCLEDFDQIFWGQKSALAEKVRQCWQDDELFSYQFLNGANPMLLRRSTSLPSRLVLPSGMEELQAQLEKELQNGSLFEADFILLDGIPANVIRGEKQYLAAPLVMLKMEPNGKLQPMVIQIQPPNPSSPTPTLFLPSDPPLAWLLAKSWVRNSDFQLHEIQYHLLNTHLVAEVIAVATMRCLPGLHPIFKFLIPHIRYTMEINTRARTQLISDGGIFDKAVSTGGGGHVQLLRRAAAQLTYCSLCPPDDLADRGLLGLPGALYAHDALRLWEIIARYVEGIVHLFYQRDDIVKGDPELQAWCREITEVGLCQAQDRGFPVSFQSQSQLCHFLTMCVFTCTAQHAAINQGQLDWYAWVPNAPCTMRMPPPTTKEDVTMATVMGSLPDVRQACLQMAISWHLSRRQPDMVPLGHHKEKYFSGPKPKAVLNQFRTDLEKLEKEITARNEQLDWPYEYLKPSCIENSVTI
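Hydroperoxide product was detected by ferrous iron/xylenol orange as the 573 to 405 nm absorbance ratio. Arachidonic acid at 40 uM (final) was turned over for 30 min at room temperature by 150 nM human 12hLO, pH 7.0 Hepes buffer, after 15 min compound preincubation.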
PINK1 expr mod: changes PINK1 expression | PINK1 immunofluorescence, high-content cytometry, 24 h | Potency, µM (highest dose often 76.6 µM), for the others: at the highest dose activation (PINK1 increase), usual class: activators | 410,000 tested, 0.2% active; active = well fitted activation curve with a large enough effect; inconclusive = small, poorly fitted or top-dose-only effect; cell line not stated here; also: % of control where 0% means no effect; nearly all actives have a fitted effect of over 65% in size
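PINK1 protein level read as immunofluorescence by microplate cytometer in a fixed, stained stable cell line after 24 h exposure to five compound concentrations, with CCCP as control.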
SW480 rerep: DNA re-replication induction in SW480 cells; 340,000 tested, 1.8% active; SW480 DNA re-replication, Hoechst DNA content imaging, 48 h; Potency, µM (doses to about 46.1 µM), inactives show at the highest dose re-replication activation, actives largely listed as activators; also: % of control where 0% means no effect; nearly all actives have a fitted effect of over 55% in size
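First, 250 cells per well were seeded. Next, compound or vehicle (23 nL) was pinned in, plates sat 48 hr at 37 C. Finally Hoechst was added for 40 min before fluorescence scanning.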
MCF10A rerep: DNA re-replication induction in MCF 10a cells. MCF 10A DNA re-replication, Hoechst nuclear intensity, 48 h. Potency, µM (titrated, usually from 46.1 µM), inactives show top-dose activity, positive = re-replication, actives largely listed as activators. 350,000 tested, 2.9% active; also: % of control where 0% means no effect; nearly all actives have a fitted effect of over 50% in size
KB-V1 MDR tox: kills drug-selected multidrug resistant KB-V1 cells. KB-V1 MDR cells viability, CellTiter-Glo, 72 h. Potency, µM (highest dose often 46.1 µM), usual class: cytotoxic. 400,000 tested, 3.4% active; also: % is scaled to controls: 0 for no effect and ±100 for the full control effect; nearly all actives have a fitted effect of over 60% in size
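Compound-treated KB-V1 multidrug-resistant cells, 72 h, 37 degrees C; viability by CellTiter-Glo. Fitted qHTS curves give the values.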
Starred values were filed as active, the others as inactive; i = inactive; ? = inconclusive; / = no result shown; [ ] = dose if it differs, or a comment. Unless noted, calls follow the shape of the dose curve; as a rule, active = well fitted curve in the direction sought with a large enough effect; inconclusive = small, poorly fitted or top-dose-only effect, or another doubt; inactive = no such curve, though single readings can be large; an effect the other way counts as inactive or inconclusive. Potency is read from the fitted curve at half-maximal effect.

SMILES	KB-3-1 cytotox	ALOX12 inh	PINK1 expr mod	SW480 rerep	MCF10A rerep	KB-V1 MDR tox
S=c1[nH]nc(-c2ccccn2)n1/N=C/c1ccccc1	i	?	-1%	-54%	8%	i
Cc1cccc(S(=O)(=O)c2c(N)n(/N=C/c3ccco3)c3nc4ccccc4nc23)c1	i	-6%	5%[38.3 µM]	25%	?	3.7µM*
CCOC(=O)N1CCN(S(=O)(=O)c2ccc(C(=O)NNc3nc4c(C)cc(C)cc4s3)cc2)CC1	?	?	-1%	5.8µM*	?	?
OCCCNC(=S)NCc1ccccc1	/	5%	/	/	/	/
Cc1nc2[nH]c(=S)[nH]c2cc1Br	i	13µM*	-2%	-8%	6%	?
COc1ccc(S(=O)(=O)NC[C@@H]2C=C(C)[C@H](CC(=O)NCc3ccc(C#N)cc3)C[C@H]2C(C)C)cc1	/	35µM*	/	/	/	/
O=C(c1ccoc1)N(Cc1cccs1)C1CC1	/	8%	/	/	/	/
CCOC(=O)c1ccc2c(c1)nc(SC/C(O)=C(\C#N)c1nc3ccccc3[nH]1)n2CC	i	-14%	40µM*	0%	?	i
O=C(Nc1ccc(S(=O)(=O)NCc2cccnc2)cc1)c1ccccc1Cl	i	-6%	3%	2%	20%	i
CCOC(=O)C1=C(CN2CCN(c3ccc(C)cc3C)CC2)NC(=O)NC1c1ccc(OC)cc1 (stereo unspecified)	/	45µM*	26%	/	/	/
O=c1cc(O)c2c(=O)n(-c3ccccc3)c3c(c2o1)CCCCCC3	i	6%	22%	2%	?	5.2µM*
CCOc1ccc(CN(C)C(C)C(=O)Nc2ccc([N+](=O)[O-])cc2Cl)cc1OC (stereo unspecified)	i	-11%	1%	-6%	-11%	i
CCOC(=O)C1(Cc2cccc(F)c2)CCN(Cc2nc(CC)[nH]c2C)CC1	i	2%	?	5.8µM*	13µM*	i
CC(=O)Nc1ccc(-c2ccnc3c2CC(C(=O)Nc2ccccc2)O3)cc1 (stereo unspecified)	21µM*	19%	6%	/	/	?
S=c1[nH]nc(-c2ccc(Br)o2)n1Cc1ccccc1	i	1.6µM*	2%[38.3 µM]	21%	?	i
Cn1c(=O)c2c(nc(Br)n2CCc2ccccc2)n(C)c1=O	i	0%	-3%	-8%	12%	16µM*
COc1cccc(N2CCN(C(=O)c3ccc(CS(=O)c4ccc(Cl)cc4)o3)CC2)c1 (stereo unspecified)	8.2µM*	?	1%	?	?	?
Cc1cc(C)n(CC(=O)Nc2ccc(C(=O)NCc3ccco3)cc2)c(=O)c1C#N	/	6%	/	/	/	/
COc1ccc(CCNCC(=O)Nc2ccc(OC(F)(F)F)cc2)cc1OC	i	-67%	12%	10%	23µM*	i
CCOC(=O)c1ccccc1NC(=O)C1CC(=O)N(C(C)(C)C)C1 (stereo unspecified)	i	11%	0%	-35%	1µM*	i
Oc1cnc2ccccc2c1CN1CCOCC1	i	-23%	-1%	2%	-3%	i
CCCNc1c(NC(=O)c2ccc(Br)o2)c(=O)oc2ccccc12	/	28%	/	/	/	/
Cc1sc2nc(CN3CCOCC3)nc(Sc3nnnn3C3CCCC3)c2c1C	/	-9%	/	/	/	/
Cc1nc([N+](=O)[O-])c(Sc2nc3ccc([N+](=O)[O-])cc3[nH]2)n1Cc1ccccc1	i	-13%	-5%	?	18µM*	i
COc1cc(C(=O)Nc2ccccc2N2CCOCC2)ccc1OCc1c(C)noc1C	i	-28%	0%	-3%	1%	4.6µM*
SMILES	KB-3-1 cytotox	ALOX12 inh	PINK1 expr mod	SW480 rerep	MCF10A rerep	KB-V1 MDR tox
c1cncc(CNc2ncnc3ccc(-c4ccoc4)cc23)c1	i	-1%	0%	2%	4%	i
CCOC(=O)c1cnn(-c2ccc(OC)cc2)c1C1CCN(C(=O)OC(C)(C)C)CC1	i	14µM*	1%	/	/	?
CCN(Cc1ccccc1)C(=O)CSc1nc(C2CC2)nc2ccccc12	/	8%	/	/	/	/
Cc1cc(NC(=O)CNc2cc(S(=O)(=O)N3CCCCC3)ccc2Oc2ccccc2)no1	/	16%	/	/	/	/
O=C(NCc1ccccc1)C(c1cccc2ccccc12)n1c(=O)c(-c2ccco2)nc2ccccc21 (stereo unspecified)	i	?	/	/	/	i
COc1cccc(-c2ccc3ncnc(NCc4ccc5c(c4)OCO5)c3c2)c1	i	-28%	1%	-31%[9.22 µM]	16µM*	i
Fc1ccc(-c2cnc3n[nH]c(-c4ccccc4)c3n2)cc1	/	11%[176 µM]	/	/	/	/
N#CC1C=Cc2c(ccc3ccccc23)N1C(=O)c1ccccc1 (stereo unspecified)	0.46µM*	-20%	3%	3.7µM*	1.5µM*	i
CC(=O)O[C@H]1C(=O)[C@@]2(C)[C@H]([C@H](OC(=O)c3ccccc3)[C@]3(O)C[C@H](OC(=O)[C@H](O)C(NC(=O)c4ccccc4)c4ccccc4)C(C)=C1C3(C)C)[C@]1(OC(C)=O)CO[C@@H]1C[C@@H]2O (stereo partly specified)	0.0092µM*	-5%	6%	0.065µM*	?	?
COC(=O)c1sc(NC(=O)c2ccc([N+](=O)[O-])o2)c(C#N)c1C	?	0%	?	3.3µM*	2.9µM*	i
CC1CCN(CCNC(=O)c2n[nH]c(=O)c3ccccc23)CC1	/	-3%	/	/	/	/
COCCCN(C(C)=O)c1nc(-c2ccc(OC)cc2)cs1	12µM*	-9%	3%	?	?	7.3µM*
Cc1cc(Cl)ccc1OCC(=O)NCCOC(=O)Nc1sc(=S)n(C)c1C	i	-14%	4%	-4%	-2%	?
CC1CC(C)(C)CC2(C1)NC(=O)N(CC(=O)OCc1ccc(Br)cc1)C2=O (stereo unspecified)	i	-8%	12%	4%	?	16µM*
Cc1ccc(C(=O)N/N=C\C2CC=CCC2)cc1[N+](=O)[O-] (stereo unspecified)	i	0%	0%	2%	-15%	?
